From PubChem
Sampled rows, rich in hits. Any-hit rate of the full collection: about 7.3%.
FLuc modulator: qHTS profiling assay for firefly luciferase inhibitor/activator using purifed enzyme and Km concentrations of substrates (counterscreen for miR-21 project). Luciferin 4-monooxygenase (Photinus pyralis), P08659. hit rate 6.9% among 360,000. Potency, µM (top dose mostly 57.5 µM), for inactives: at the top dose activity change, negative = inhibition, hits mostly inhibitors. purified FLuc, Km substrates, luminescence inhibition. AID 588342, 2011;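 note: plate controls were vehicle for no effect and reference inhibitor for full effect; nearly all actives have a fitted effect of over 55% in size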
Target sequence (P08659 whole entry, looked up): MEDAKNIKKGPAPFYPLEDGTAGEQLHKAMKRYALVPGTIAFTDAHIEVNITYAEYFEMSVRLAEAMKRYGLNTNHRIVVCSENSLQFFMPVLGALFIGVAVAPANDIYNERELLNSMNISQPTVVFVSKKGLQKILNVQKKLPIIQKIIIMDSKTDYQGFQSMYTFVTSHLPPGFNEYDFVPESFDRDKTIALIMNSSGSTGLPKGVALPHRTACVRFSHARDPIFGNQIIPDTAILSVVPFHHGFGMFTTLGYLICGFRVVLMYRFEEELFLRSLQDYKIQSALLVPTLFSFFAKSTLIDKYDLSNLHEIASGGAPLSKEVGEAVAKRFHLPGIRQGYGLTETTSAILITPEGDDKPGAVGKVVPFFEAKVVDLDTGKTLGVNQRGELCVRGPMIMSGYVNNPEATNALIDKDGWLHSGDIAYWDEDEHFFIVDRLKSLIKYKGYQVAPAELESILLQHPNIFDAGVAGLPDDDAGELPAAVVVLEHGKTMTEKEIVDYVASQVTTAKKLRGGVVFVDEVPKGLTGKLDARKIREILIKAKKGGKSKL
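Purified P. pyralis luciferase (10nM final) with 10uM D-luciferin and 10uM ATP (Km levels) in 50mM Tris acetate pH 7.5, 10mM Mg acetate, 0.01% Tween-20, 0.05% BSA; qHTS 6-point titration, ~60 µM downward; luminescence read.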
ELG1 genotox: qHTS screen for small molecules that induce genotoxicity in human embryonic kidney (HEK293T) cells expressing luciferase-tagged ELG1. HEK293T ELG1-luciferase reporter, luminescence, 16 h. Potency, µM (top dose mostly 46 µM), for inactives: top-dose activity change, positive = activation, usual class: activators. AID 504466, 2011. hit rate 1.3% among 330,000; note: % of control where 0% means no effect; nearly all actives have a fitted effect of over 60% in size
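Genotoxicity was scored as increased ELG1-luciferase reporter signal, measured by ONE-Glo luminescence (30 min, room temperature). Compound or vehicle exposure of the HEK293T reporter cells lasted 16 hr at 37°C.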
p53 reactivation: qHTS assay for re-activators of p53 using a Luc reporter. H1299 p53-A138V BP100-luciferase reporter, luminescence, 24 h. Potency, µM (highest dose often 92.2 µM), for inactives: at the top dose activity change, positive = activation, hits mostly activators. hit rate 0.063% among 320,000. AID 504706, 2011; note: % of control where 0% means no effect; nearly all actives have a fitted effect of over 45% in size
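H1299 (p53-null), stable ts p53-A138V + BP100-Luc; 1000 cells/well, Opti-MEM/10% FBS; cpd 4 pt, 1:5; 24 h, 37 deg C, 5% CO2; detection reagent 10 min RT; luminescence.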
Rab9 prom act: qHTS Assay for Rab9 Promoter Activators; hit rate 2.8% among 320,000; Huh7 Rab9 promoter-luciferase reporter, luminescence, 24 h; Potency, µM (titrated, usually from 9.22 µM), for inactives: at the top dose activation, negative = inhibition, most hits filed as activators; AID 485297, 2010; note: % of control where 0% means no effect; nearly all actives have a fitted effect of over 60% in size
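Huh7 reporter line, Rab9 promoter upstream of luciferase. Compound exposure 24 h at 37 °C in reduced-serum medium with 10% FBS. Read-out: luminescence.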
SMN2 splice enh: qHTS Assay for Enhancers of SMN2 Splice Variant Expression. HEK293 SMN2-luciferase splicing reporter, luminescence, 30-36 h. Potency, µM (titrated, usually from 46.1 µM), for inactives: at the highest dose activity change, positive = activation, usual class: activators. hit rate 2.8% among 210,000. AID 1458, 2008; note: % of control where 0% means no effect; nearly all actives have a fitted effect of over 55% in size
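qHTS luciferase splicing reporter: luminescence rises when SMN2 exon 7 is included in transfected HEK293 cells. Compound exposure lasted 30-36 h at 37C, with 4.5 mM final sodium butyrate as control, followed by a ONE-Glo read.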
NPC1 promoter act: qHTS Assay for NPC1 Promoter Activators. Huh7 NPC1 promoter luciferase reporter, 24 h. hit rate 2.4% among 320,000. AID 485313, 2010. Potency, µM (highest dose often 9.22 µM), for inactives: top-dose activation, hits mostly activators; note: % of control where 0% means no effect; nearly all actives have a fitted effect of over 60% in size
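Huh7 reporter cells (NPC1 promoter driving luciferase) are dosed with compound for 24 h at 37 °C, 5% CO2; luciferase detection reagent is then added and luminescence measured after 10 min at ambient temperature.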
* hit, by the source's call; ? = inconclusive; nt = no result shown; [ ] = remark or other dose. Calls come from the whole dose curve; as a rule, active = well fitted curve in the direction sought with a large enough effect; inconclusive = small, poorly fitted or top-dose-only effect, or another doubt; inactive = no such curve, though single readings can be large; an effect the other way counts as inactive or inconclusive. Potency is the fitted concentration of half-maximal effect.

SMILES	FLuc modulator	ELG1 genotox	p53 reactivation	Rab9 prom act	SMN2 splice enh	NPC1 promoter act
O=C(Nc1ccccc1C(=O)NCC1CCCO1)c1ccco1 (stereo not drawn)	4%	0%	-1%	-6%	26%	0%
O=C(Nc1ccc2oc(-c3ccccc3F)nc2c1)c1ncn[nH]1	2.1µM*	?	?	0.5µM*	14µM*	0.35µM*
O=C(O)c1ccccc1NS(=O)(=O)c1ccc2ccccc2c1	15µM*	12%	?	8%	nt	1%
Cc1ccc(C(=O)O/N=C(\N)c2ccccn2)c(C)c1	0.021µM*	-17%	-44%	?	nt	0.032µM*
Cc1ccc(-c2nnc(SCC(=O)O)n2N)cc1	-2%	-1%	20%	15%	-13%	2%
CCOc1ccc(CNC(=O)C2CCN(S(=O)(=O)N3CCCCC3)CC2)cc1	0%	nt	nt	nt	nt	nt
Cc1ccccc1CN1C(=O)c2ccccc2S1(=O)=O	4%	-6%	-2%	3%	nt	24%
CCCCc1nc2cc(C(=O)NC(C)c3cnn(C)c3)ccc2o1 (stereo not drawn)	?	?	12%	4µM*	nt	?
CN(C)S(=O)(=O)c1ccc2c(c1)/C(=C/c1cc3c([nH]1)CCCC3)C(=O)N2	-20%	?	-4%	?	11µM*	?
COc1cc(OC)c(NC(=O)N2CCc3c(sc4c3CCCC4)C2c2ccccc2)cc1Cl (stereo not drawn)	2%	nt	nt	nt	nt	nt
CCN(CC)S(=O)(=O)c1ccc(C(=O)NCCSc2c(-c3ccc(F)cc3)[nH]c3ccccc23)cc1	2%	nt	nt	nt	-38%	nt
COc1cccc(-c2cc(C(=O)N3CCOCC3)no2)c1	8.5µM*	?	?	1.4µM*	nt	1.3µM*
COc1ccc(/C=C/C(=O)c2ccoc2)cc1	4.3µM*	6%	27%	23%	-15%	20%
COc1cccc(OCc2cc(C(=O)N(C)CCC3CCCCO3)no2)c1 (stereo not drawn)	?	12%	-9%	?	nt	?
CCOC(=O)C1C(=O)CC(C)(O)C(C(=O)OCC)C1c1ccc(C)s1 (stereo not drawn)	6%[2.3 µM]	2%	9%	?	22%	4.5µM*
Cc1cccn2c(=O)cc(CSc3nnc(NC(=O)c4ccc(F)cc4)s3)nc12	5%	nt	nt	nt	nt	nt
Oc1ccc(-c2nnc(SCc3ccccc3)o2)cc1	27µM*	?	nt	9%	nt	?
COC(=O)Cc1ccc(NC(=S)NNC(=O)c2ccccc2Br)cc1	-1%	0%	1%	-1%	-10%	-2%
CCOC(=O)c1cc(-c2ccccc2C)n(CC2CC(c3cccc([N+](=O)[O-])c3)=NO2)n1 (stereo not drawn)	1%	-6%	8%	-3%	nt	-4%
Cc1c(C(=O)Nc2ccccc2[N+](=O)[O-])csc1-c1ccccc1	1.2µM*	4.6µM*	?	2.8µM*	nt	3.2µM*
CC(=O)c1c(C)[nH]c(C(=O)NCCc2ccc(Cl)cc2)c1C	-19%	-2%	3%	14%	4%	8%
COc1ccc(C(CNC(=O)c2ccco2)N2CCOCC2)cc1 (stereo not drawn)	nt	7%	?	3%	nt	-2%
Cn1c(=O)n(C)c2cc(NS(=O)(=O)c3ccccc3)ccc21	3%	18µM*	?	4%	nt	-4%
O=C(CC(Nc1ccccc1)c1ccc(F)cc1)c1ccccc1 (stereo not drawn)	?	?	?	4%	-2%	-1%
CSc1nc2sc(-c3ccccc3)cc2c(=O)n1N	?	?	20%	0.63µM*	2.8µM*	1.3µM*
SMILES	FLuc modulator	ELG1 genotox	p53 reactivation	Rab9 prom act	SMN2 splice enh	NPC1 promoter act
COc1ccc(C(=O)Nc2nc(N)n(-c3ccccc3)n2)cc1OC	-10%	0%	4%	-6%	-2%	9%
CCCc1ccc2oc(C(=O)N(C)Cc3cnccn3)c(C)c2c1	-5%	12%	-6%	1%	nt	2%
COC(=O)NNC(=O)c1ccccc1OC	-2%	0%	-1%	-3%	9%	4%
O=C(C1CCCCC1)N1CCN(S(=O)(=O)c2cccc([N+](=O)[O-])c2)CC1	3%	1%	17%	-5%	nt	-2%
Cc1nc(-c2ccc(O)c(O)c2)cs1	-18%	23%	16%	29%	2%	-7%
O=C(Nc1ccc2c(c1)OCCO2)Nc1ccc2c(c1)OCO2	0.95µM*	?	-8%	0.1µM*	2.5µM*	0.4µM*
CN(C)c1ccc(C(=S)NCc2ccco2)cc1	13µM*	0.46µM*	5%	0.45µM*	-15%	?
CCOC(=O)c1c(C)[nH]c(N=Nc2ccccc2)c1C	12µM*	12µM*	14%	?	4%	?
CCCOc1ccc(-c2nnc(-c3ccncc3)o2)cc1	4.8µM*	2.1µM*	33%	?	?	3.5µM*
O=C(/C=C/c1ccccc1)Nc1cc(C(=O)O)cc(C(=O)O)c1	-19%	1%	-3%	0%	-2%	1%
O=C(NCc1cccs1)c1cc(-c2ccc(O)cc2)on1	?	?	10%	3.5µM*	nt	?
Cc1ccccc1Nc1c(-c2ccc(N3CCOCC3)cc2)nc2ncccn12	11µM*	-6%	1%	-1%	-11%	14%
COc1nc(-c2ccccc2)ccc1-c1noc(-c2ccccc2)n1	24µM*	18µM*	?	2.8µM*	?	4µM*
Cc1ccc(/C(O)=C2/C(=O)C(=O)N(Cc3ccco3)C2c2cccs2)cc1 (stereo not drawn)	24µM*	1%	13%	-3%	11%	-4%
COc1ccc(C(=O)Nc2cc(C)on2)cc1OC	-6%	16%	-3%	2%	nt	-3%
CCN(Cc1ccccc1)C(=O)Cn1c(=O)n(-c2ccccc2)c(=O)c2c1c1cc(C)ccc1n2C	-2%	nt	nt	nt	nt	nt
CCOc1ccc(CCNC(=O)c2nn(-c3ccc(OC)cc3)c(=O)c3c2c2ccccc2n3C)cc1OCC	-2%	nt	nt	nt	-13%	nt
CCN(CC)c1ccc(NC(=S)NC(=O)c2cccs2)cc1	15µM*	8%	11%	0.56µM*	nt	?
CCOC(=O)N1CCN(C(=O)c2ccc3c(c2)N(Cc2cc(C)ccc2C)C(=O)c2ccccc2S3=O)CC1 (stereo not drawn)	0%	-3%	-5%	0%	?	-2%
CSc1ccc(/C=N/N2CCN(C)CC2)cc1	21µM*	17%	27%	3.2µM*	18µM*	?
CCOC(=O)c1c(C)[nH]c(NC(=O)NNC(=O)c2ccccc2Cl)c1C	nt	0%	2%	-3%	nt	1%
O=C(c1ccco1)N1CCC[C@@]2(CCN(C(c3ccccc3)c3ccccc3)C2)C1	nt	nt	nt	nt	-21%	nt
